Assay outcomes (PubChem BioAssay)
Mito fusion yeast – blocks mitochondrial division or promotes mitochondrial fusion; 0.23% of 320,000 active; S. cerevisiae fusion-defective mutant growth rescue, CellTiterGlo 48 h; Potency, µM (top dose mostly 46.1 µM), hits mostly activators; AID 485298; note: nearly all actives have a fitted effect of over 45% in size
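Temperature-sensitive fusion-defective S. cerevisiae (e.g. fzo1-1, mgm1-5) were grown with compound in YPEG medium (3% ethanol, 3% glycerol) for 48 hours at 37C. Growth rescue was measured as viability by CellTiterGlo luminescence after 10 minutes at ambient.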
A-T KAP1 phos – potential ataxia-telangiectasia treatments restoring KAP-1 phosphorylation; F2112 A-T fibroblasts, KAP-1 phosphorylation AlphaLISA; neocarzinostatin DNA damage 30 min before lysis; Potency, µM (series often up to 57.5 µM), usual class: activators; 0.19% of 320,000 active; AID 485349; note: nearly all actives have a fitted effect of over 45% in size
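hTERT-immortalized A-T patient fibroblasts (F2112), 500 cells/well in OPTI-MEM, 1% FBS, got compounds for 60 min, then NCS for 30 min at 37C. Lysates were then assayed for phospho-KAP-1 by AlphaLISA (anti-pKAP1 donor, anti-KAP1 acceptor beads), 6 hr at 25C.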
N370S GC mod – N370S glucocerebrosidase modulation, Gaucher chaperone candidate | P04062 | Potency, µM (series often up to 59.4 µM), usual class: inhibitors | N370S GC spleen homogenate, 4MU-glucoside fluorescence | 0.092% of 330,000 active | AID 2101
Eya2 phos inh – blocks the phosphatase activity of human Eya2; O00167; recombinant Eya2, OMFP fluorescence dephosphorylation (OMFP is methylfluorescein phosphate); Potency, µM (top dose mostly 76.9 µM), most hits filed as inhibitors; 0.006% of 330,000 active; AID 488837
Target sequence (O00167 whole entry, looked up): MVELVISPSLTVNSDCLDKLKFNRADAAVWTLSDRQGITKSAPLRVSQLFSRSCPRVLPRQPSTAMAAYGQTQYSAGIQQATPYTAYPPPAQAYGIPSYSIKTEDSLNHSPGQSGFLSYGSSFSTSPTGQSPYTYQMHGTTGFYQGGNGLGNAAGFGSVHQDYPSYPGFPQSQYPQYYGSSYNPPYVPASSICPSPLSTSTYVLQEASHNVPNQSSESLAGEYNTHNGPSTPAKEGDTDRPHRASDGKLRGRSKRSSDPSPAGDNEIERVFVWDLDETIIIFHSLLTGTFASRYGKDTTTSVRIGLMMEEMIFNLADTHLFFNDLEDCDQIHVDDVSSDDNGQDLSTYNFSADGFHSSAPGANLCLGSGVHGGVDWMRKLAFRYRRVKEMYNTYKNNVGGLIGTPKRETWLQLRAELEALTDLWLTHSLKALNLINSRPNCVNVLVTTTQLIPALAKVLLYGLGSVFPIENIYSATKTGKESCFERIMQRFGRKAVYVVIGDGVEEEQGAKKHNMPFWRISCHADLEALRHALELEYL
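Eya2 protein (added as 0.2 uM solution) was preincubated with compound for 10 min at ambient temperature in 50 mM HEPES pH 7.5, 50 mM NaCl, 5 uM MgCl2, 0.05% BSA, 1 mM DTT. OMFP (added at 50 uM) then reacted 10 min; fluorescence read at 485/525 nm.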
Of the large screens only hits and unclear results are named; the others gave an inactive call; ! = not active in a repeat. Shown are actives, neighbours in structure and some others; about 0.47% of the full set was active somewhere. Calls come from the whole dose curve; as a rule, active = well fitted curve in the direction sought with a large enough effect; inconclusive = small, poorly fitted or top-dose-only effect, or another doubt; inactive = no such curve, though single readings can be large; an effect the other way counts as inactive or inconclusive.

COc1ccccc1OC(C)C(=O)Nc1nc(-c2ccc(S(=O)(=O)N3CCOCC3)cc2)cs1 (stereo unspecified)	none
CC(C)NC(=O)Cn1c(=O)cnc2ccccc21	none
CCc1ccc(OCC(=O)Nc2ccc(S(=O)(=O)Nc3ccccn3)cc2)cc1	none
COc1cccc(/C=N/n2cnc3c(cnn3-c3ccccc3)c2=O)c1	A-T KAP1 phos 40µM
CCN(CC)CCOC(=O)c1ccc([N+](=O)[O-])cc1	A-T KAP1 phos 35µM
COc1cc(C(C(=O)NC(C)(C)C)N(C(=O)CNC(=O)c2cccs2)c2ccc(C(C)C)cc2)cc(OC)c1OC (stereo unspecified)	none
Cc1ccc(C(=O)N2CCC3(CC2)Oc2ccc(F)cc2C(=O)C32CC(c3cccnc3)=NO2)s1 (stereo unspecified)	A-T KAP1 phos 40µM
COc1ccccc1CNC(=O)C1CCCN(S(=O)(=O)c2cnc[nH]2)C1 (stereo unspecified)	none
C=CCN=C1N[C@@H](c2ccccc2)C(C(=O)OC)=C(C)N1CC	none
Cc1ccc(/C(=N\O)c2oc3c(C)c4oc(=O)cc(C)c4cc3c2C)cc1	Mito fusion yeast 7.1µM
CCC(C)NC(=S)Nc1ccc2nc(N3CCOCC3)cc(C)c2c1 (stereo unspecified)	none
CCOc1ccc(N(CC(=O)Nc2ccc(C)c(C)c2)S(=O)(=O)c2c(C)[nH]c(=O)[nH]c2=O)cc1	N370S GC mod 7.1µM
COc1ccc2oc3cc(C)[n+]([O-])c(-c4ccc(Cl)cc4)c3c2c1	Mito fusion yeast 22µM
COc1ccc(C(O)c2nc3ccccc3n2C(C)C)cc1 (stereo unspecified)	A-T KAP1 phos 28µM
COc1ccc(OC)c(CNC(=O)C2CCCN(S(=O)(=O)N3CC(C)CC(C)C3)C2)c1 (stereo unspecified)	Mito fusion yeast inconclusive
COc1ccc(N(CC(=O)Nc2cccc(C(F)(F)F)c2)S(=O)(=O)c2c(C)[nH]c(=O)[nH]c2=O)cc1	N370S GC mod inconclusive
CCCCCCc1cc2cc(S(=O)(=O)c3ccc(C)cc3)c(=O)oc2cc1O	A-T KAP1 phos 28µM, N370S GC mod inconclusive
O=C(C1CCCN(c2ncnc3c2nc2n3CCCCC2)C1)N1CCN(c2cccc(Cl)c2)CC1 (stereo unspecified)	Mito fusion yeast 8.9µM
O=C(c1ccc(CS(=O)Cc2ccccc2Cl)o1)N1CCN(c2cccc(Cl)c2)CC1 (stereo unspecified)	Mito fusion yeast 35µM
COc1ccc(CCNC2=NCCS2)cc1OC	A-T KAP1 phos 1.3µM
O=C(CN1C(=O)NC(c2ccccc2)(c2ccccc2)C1=O)NCC(=O)Nc1ccc(F)cc1	none (no result: N370S GC mod)
COc1cc2nc(=S)n3[nH]c(CCn4nc(C)cc4C)nc3c2cc1OC	none
COc1cccc(N2CCN(C(=O)c3ccc(CS(=O)Cc4ccccc4Cl)o3)CC2)c1 (stereo unspecified)	none
CCCCOc1ccc(/C(O)=C2/C(=O)C(=O)N(CCN(C)C)C2c2ccc(O)c(OC)c2)cc1 (stereo unspecified)	none
CCC(C)Sc1cccc(-c2nc3ccc(C)cn3c2NC2CCCCC2)c1 (stereo unspecified)	A-T KAP1 phos 25µM
CCOc1ccc(N(CC(=O)Nc2cc(C)ccc2C)S(=O)(=O)c2c(C)[nH]c(=O)[nH]c2=O)cc1	A-T KAP1 phos 28µM, N370S GC mod inconclusive
O=c1[nH][nH]c(-c2ccccc2)c1C=Nc1ccc(OC(F)(F)F)cc1	none
COc1ccc(/C=C(\NC(=O)c2ccccc2)C(=O)NCc2ccco2)cc1	none
CCOc1ccc(N(CC(=O)Nc2ccc(CC)cc2)S(=O)(=O)c2c(C)[nH]c(=O)[nH]c2=O)cc1	N370S GC mod 3.5µM
Fc1ccc(/C=N/NC(=S)Nc2ccc(Cl)cc2Cl)cc1	A-T KAP1 phos 7.1µM
O=c1onc2cnc3ccccc3n12	Mito fusion yeast 9.2µM (no result: A-T KAP1 phos)
COCCNc1ncnc2c1cnn2-c1ccc(Cl)cc1	none (no result: A-T KAP1 phos)
CC(C)C(=O)N1CCC2(CC1)Oc1ccc(F)cc1C(=O)C21CC(c2cccnc2)=NO1 (stereo unspecified)	none
O=C(Nc1cccc(Cl)c1N1CCOCC1)c1ccc([N+](=O)[O-])o1	none
Oc1ccc(-c2nc3ncccn3c2Nc2ccc3c(c2)OCO3)cc1	none
COc1cc(C(C(=O)NC(C)(C)C)N(C(=O)CNC(=O)c2cccs2)c2ccccc2)cc(OC)c1OC (stereo unspecified)	N370S GC mod 13µM
CC(C)CCN(C(=O)CNC(=O)c1cccs1)C(C(=O)NC1CCCC1)c1ccncc1 (stereo unspecified)	none
CCOC(=O)N1CCN(c2nc(N(c3ccccc3)c3ccccc3)nc(-n3ccnc3)n2)CC1	A-T KAP1 phos 10µM
C[C@]12C=CC(=O)C=C1CC[C@@H]1C2=CC[C@]2(C)[C@@H](C(=O)CN3CCN(c4cc(N5CCCC5)nc(N5CCCC5)n4)CC3)CC[C@@H]12	Mito fusion yeast 15µM (no result: A-T KAP1 phos, N370S GC mod)
Cc1ccccc1Nc1c(N)c(=O)oc2ccccc12	none
